Article PMC5540273 (PLoS ONE, 2017)

Assays:
Conditions in all cases: concentration: 1 μM, replicates: in singlicate; n = 1
CLK2 = test system: CLK2
CLK3 = test system: CLK3
CLK4 = test system: CLK4
CSF1R-autoinhibited = test system: CSF1R-autoinhibited
CSF1R = test system: CSF1R
CSK = test system: CSK
CSNK1A1L = test system: CSNK1A1L
CSNK1A1 = test system: CSNK1A1
CSNK1D = test system: CSNK1D
CSNK1E = test system: CSNK1E
CSNK1G1 = test system: CSNK1G1
CSNK1G2 = test system: CSNK1G2
CSNK1G3 = test system: CSNK1G3
CSNK2A1 = test system: CSNK2A1
CSNK2A2 = test system: CSNK2A2
CTK = test system: T1, CTK
T1 construct: gene MATK

DAPK1 = test system: DAPK1
DAPK2 = test system: DAPK2
DAPK3 = test system: DAPK3
DCAMKL1 = test system: T2, DCAMKL1
T2 construct: gene DCLK1
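Note: KINOMEscan kinase panel screen.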

Row | Structure (SMILES) | %Inh (CLK2) [%] | %Inh (CLK3) [%] | %Inh (CLK4) [%] | %Inh (CSF1R-autoinhibited) [%] | %Inh (CSF1R) [%] | %Inh (CSK) [%] | %Inh (CSNK1A1L) [%] | %Inh (CSNK1A1) [%] | %Inh (CSNK1D) [%] | %Inh (CSNK1E) [%] | %Inh (CSNK1G1) [%] | %Inh (CSNK1G2) [%] | %Inh (CSNK1G3) [%] | %Inh (CSNK2A1) [%] | %Inh (CSNK2A2) [%] | %Inh (CTK) [%] | %Inh (DAPK1) [%] | %Inh (DAPK2) [%] | %Inh (DAPK3) [%] | %Inh (DCAMKL1) [%]
1 | CN1CCN(Cc2ccc(NC(=O)Nc3ccc(N(C)c4ccnc(Nc5ccc(CS(C)(=O)=O)cc5)n4)cc3)cc2)CC1.Cl [GW827654] | 0 | 31 | 0 | 94.7 | 100 | 47 | 0 | 30 | 15 | 30 | 0 | 0 | 0 | 100 | 22 | 16 | 8 | 0 | 0 | 44
2 | N#CC1(c2cccc(C(=O)Nc3cccc(Oc4ccc5nc(NC(=O)C6CC6)sc5n4)c3)c2)CC1 | 4 | 0 | 17 | 87 | 100 | 25 | 0 | 0 | 14 | 0 | 0 | 7 | 0 | 0 | 0 | 0 | 0 | 44 | 13 | 3
3 | Nc1ncc(-c2cn[nH]c2)c2scc(-c3ccc4c(c3)CCN4C(=O)Cc3ccccc3)c12 [GSK2593067] | 0 | 0 | 55 | 51 | 99.9 | 68 | 9 | 0 | 4 | 32 | 6 | 24 | 27 | 11 | 0 | 12 | 0 | 0 | 22 | 0
4 | Nc1ncc(-c2ccc3nccc(-c4ccncc4)c3c2)cc1S(=O)(=O)N1CCCCC1 [GSK1693850] | 67 | 49 | 72 | 0 | 4 | 0 | 0 | 0 | 24 | 54 | 0 | 18 | 33 | 2 | 0 | 0 | 11 | 26 | 30 | 15
5 | COc1cccc2c(-c3ccncc3)c(-c3ccc(F)cc3)nn12 [GW468513] | 0 | 6 | 17 | 24 | 0 | 0 | 50 | 93.6 | 90.7 | 99.8 | 10 | 14 | 31 | 11 | 12 | 8 | 0 | 0 | 21 | 0
6 | CN(C)c1ncnc2nc[nH]c12 [SKF-31736] | 23 | 0 | 0 | 0 | 6 | 0 | 0 | 0 | 0 | 4 | 3 | 0 | 0 | 0 | 5 | 36 | 7 | 3 | 20 | 32
7 | Nc1ncnc2scc(-c3ccc(NC(=O)Cc4cc(F)ccc4F)cc3)c12.O=C(O)C(F)(F)F [SB-731254-M] | 0 | 14 | 12 | 79 | 100 | 9 | 6 | 15 | 29 | 0 | 26 | 36 | 40 | 13 | 14 | 67 | 0 | 100 | 100 | 27
8 | O=C(Nc1c(F)cccc1F)c1cc(C(=O)c2ccccc2F)c[nH]1 [GSK1326180] | 0 | 2 | 0 | 32 | 1 | 0 | 5 | 16 | 0 | 20 | 0 | 0 | 21 | 0 | 0 | 0 | 0 | 4 | 4 | 0
9 | COc1cccc(C2=C(Nc3cccc(O)c3)C(=O)NC2=O)c1 [SB-390771] | 61 | 17 | 72 | 45 | 37 | 100 | 10 | 0 | 32 | 29 | 9 | 0 | 15 | 0 | 8 | 0 | 14 | 0 | 16 | 21
10 | COc1cc(Nc2ccnc3cc(-c4ccncc4)ccc23)cc(OC)c1OC.Cl [GW494610] | 0 | 0 | 29 | 22 | 49 | 79 | 18 | 11 | 46 | 38 | 0 | 0 | 7 | 7 | 0 | 0 | 0 | 0 | 9 | 0
